Records with an inconclusive call do not appear. Active and inactive are the calls of the source. The calls were made as follows: active = hit-call score of the fitted dose curve at least 0.9, where 1 is the maximum; inconclusive = response in the unintended direction; inactive = score below 0.9.
target: Cellular tumor antigen p53 (Homo sapiens) (UniProt P04637); assay: TOX21_p53_BLA_p2_ratio: Tox21 HCT-116 p53 Agonism Beta-lactamase Assay, Ratio, Phase 2 (AID 2283592)
Summary of the method: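 An inducible beta-lactamase reporter in HCT116 cells signals p53 pathway activation. After 16 h chemical exposure at 37C, cells load CCF4-AM substrate for 2 h at room temperature; activity is the cleaved/uncleaved emission ratio relative to DMSO.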

Cellular tumor antigen p53 (Homo sapiens), sequence (P04637 whole entry, looked up): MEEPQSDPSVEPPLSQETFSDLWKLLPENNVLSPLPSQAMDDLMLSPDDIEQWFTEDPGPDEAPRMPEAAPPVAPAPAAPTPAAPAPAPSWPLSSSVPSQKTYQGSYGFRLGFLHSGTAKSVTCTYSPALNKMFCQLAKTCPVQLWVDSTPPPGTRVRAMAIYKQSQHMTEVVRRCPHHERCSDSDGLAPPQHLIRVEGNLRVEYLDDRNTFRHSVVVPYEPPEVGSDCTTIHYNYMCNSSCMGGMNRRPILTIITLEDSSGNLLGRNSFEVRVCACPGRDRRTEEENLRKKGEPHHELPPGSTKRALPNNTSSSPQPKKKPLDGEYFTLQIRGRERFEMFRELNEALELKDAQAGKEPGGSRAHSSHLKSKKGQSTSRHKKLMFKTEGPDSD

SMILES | AC50 | outcome
CSc1nc2cc(Oc3cccc(Cl)c3Cl)c(Cl)cc2[nH]1 | 33.3 µM (active) | 
Cc1c(C)n(CCN(C)C)c2ccc(C(=O)OCCN(C)C)cc12 |  | inactive
C/C(=C(\CCOC(=O)c1ccccc1)SS/C(CCOC(=O)c1ccccc1)=C(/C)N(C=O)Cc1cnc(C)nc1N)N(C=O)Cc1cnc(C)nc1N |  | inactive
Cc1cc(N)c2ccccc2[n+]1CCCCCCCCCC[n+]1c(C)cc(N)c2ccccc21 |  | inactive
NC(=O)NS(=O)(=O)c1ccc(N)cc1 |  | inactive
C=C1CC[C@H](O)C/C1=C/C=C1\CCC[C@]2(C)[C@@H]([C@H](C)CCCC(C)(C)O)CC[C@@H]12 | 19.2 µM (active) | 
O=C1NCN(c2ccccc2)C12CCN(CCCC(c1ccc(F)cc1)c1ccc(F)cc1)CC2 | 39.1 µM (active) | 
CCC(C)(C)c1ccc(CC(C)CN2C[C@@H](C)O[C@@H](C)C2)cc1 (stereo partly drawn) |  | inactive
C=C(Nc1ccc(OCC)cc1)Nc1ccc(OCC)cc1 |  | inactive
Cc1ccc(O)c(O)c1 |  | inactive
COc1cc2c(cc1OC)C(=O)C(CC1CCN(Cc3ccccc3)CC1)C2 (stereo not drawn) |  | inactive
CC(C)(C)NCC(O)CSc1nc(-c2ccc(C(N)=O)s2)cs1 (stereo not drawn) |  | inactive
Oc1ccc(Cl)c2cccnc12 |  | inactive
Cc1cc2nc(N)sc2cc1C |  | inactive
CCOc1ccc2nc3cc(N)ccc3c(N)c2c1 | 30.3 µM (active) | 
Cc1cc2c(C(C)C)c(O)c(O)c(C=O)c2c(O)c1-c1c(C)cc2c(C(C)C)c(O)c(O)c(C=O)c2c1O | 30.1 µM (active) | 
CC[C@@H](CO)NCCN[C@@H](CC)CO |  | inactive
CO[Si](CCCNc1ccccc1)(OC)OC |  | inactive
CCCCCCCC[P+](CCCCCCCC)(CCCCCCCC)CCCCCCCC | 29.2 µM (active) | 
Nc1cnn([C@@H]2O[C@H](CO)[C@@H](O)[C@H]2O)c(=O)n1 | 3.04 µM (active) | 

SMILES | AC50 | outcome
O=C(O)c1cc(-c2ccccc2)nc2ccccc12 |  | inactive
CC(=O)OC(OC(C)=O)c1ccc([N+](=O)[O-])o1 |  | inactive
O=[N+]([O-])c1ccc(O)c2ncccc12 |  | inactive
COC(=O)C1=C(C)NC(C)=C(C(=O)OCCCN2CCC(c3ccccc3)(c3ccccc3)CC2)C1c1cccc([N+](=O)[O-])c1 (stereo not drawn) | 42 µM (active) | 
CCCOc1ccccc1-c1nc2n[nH]nc2c(=O)[nH]1 |  | inactive
Cn1c(O)c(N=NC(N)=S)c2ccccc21 |  | inactive
CCC(=O)O[C@]1(C(=O)SCF)[C@H](C)C[C@H]2[C@@H]3C[C@H](F)C4=CC(=O)C=C[C@]4(C)[C@@]3(F)[C@@H](O)C[C@@]21C |  | inactive
C[C@@H](NCCCc1cccc(C(F)(F)F)c1)c1cccc2ccccc12 | 39 µM (active) | 
OCCN1CCN(CCCN2c3ccccc3Sc3ccc(Cl)cc32)CC1 |  | inactive
CCCCCCCCCCCCCC[N+](C)(C)Cc1ccccc1 |  | inactive
CN1C(=O)OC(C)(C)C1=O |  | inactive
Cc1ccc(-n2nc(C(C)(C)C)cc2NC(=O)Nc2ccc(OCCN3CCOCC3)c3ccccc23)cc1 |  | inactive
CN(Cc1cc(Br)cc(Br)c1N)C1CCCCC1 |  | inactive
COc1c(Br)cc(Br)c(C)c1Br |  | inactive
Nc1nc(Cl)nc2c1ncn2[C@@H]1O[C@H](CO)[C@@H](O)[C@@H]1F | 0.119 µM (active) | 
NC(=O)C(=O)NN=Cc1ccc([N+](=O)[O-])o1 | 39.8 µM (active) | 
CCCCN(CCCC)c1ccc(C(=O)c2ccccc2C(=O)O)c(O)c1 |  | inactive
Nc1[nH]c(=O)ncc1F |  | inactive
Clc1ccc(COC(Cn2ccnc2)c2ccc(Cl)cc2Cl)c(Cl)c1 (stereo not drawn) | 17.3 µM (active) | 

tested on: not listed separately; assay: TOX21_p53_BLA_p3_viability: Viability Assessment in the Tox21 HCT-116 p53 Agonism Beta-lactamase Assay, Phase 3 (AID 2283593);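 also: cells exposed to compound for 16 h before reading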
Summary of the method: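 Cellular ATP was quantified by CellTiter-Glo luminescence, read after 30 min at room temperature. Beforehand, HCT116 cells (4000/well) received compound 5 h post-seeding, 217-fold diluted from DMSO, then incubated 16 h at 37C.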

SMILES | AC50 | outcome
CSc1nc2cc(Oc3cccc(Cl)c3Cl)c(Cl)cc2[nH]1 | 22.6 µM (active) | 
Cc1c(C)n(CCN(C)C)c2ccc(C(=O)OCCN(C)C)cc12 |  | inactive
C/C(=C(\CCOC(=O)c1ccccc1)SS/C(CCOC(=O)c1ccccc1)=C(/C)N(C=O)Cc1cnc(C)nc1N)N(C=O)Cc1cnc(C)nc1N |  | inactive
Cc1cc(N)c2ccccc2[n+]1CCCCCCCCCC[n+]1c(C)cc(N)c2ccccc21 |  | inactive
NC(=O)NS(=O)(=O)c1ccc(N)cc1 |  | inactive
C=C1CC[C@H](O)C/C1=C/C=C1\CCC[C@]2(C)[C@@H]([C@H](C)CCCC(C)(C)O)CC[C@@H]12 | 13.7 µM (active) | 
O=C1NCN(c2ccccc2)C12CCN(CCCC(c1ccc(F)cc1)c1ccc(F)cc1)CC2 | 35.9 µM (active) | 
CCC(C)(C)c1ccc(CC(C)CN2C[C@@H](C)O[C@@H](C)C2)cc1 (stereo partly drawn) |  | inactive
C=C(Nc1ccc(OCC)cc1)Nc1ccc(OCC)cc1 |  | inactive
Cc1ccc(O)c(O)c1 | 41.5 µM (active) | 
COc1cc2c(cc1OC)C(=O)C(CC1CCN(Cc3ccccc3)CC1)C2 (stereo not drawn) |  | inactive
CC(C)(C)NCC(O)CSc1nc(-c2ccc(C(N)=O)s2)cs1 (stereo not drawn) |  | inactive
Oc1ccc(Cl)c2cccnc12 |  | inactive
Cc1cc2nc(N)sc2cc1C |  | inactive
CCOc1ccc2nc3cc(N)ccc3c(N)c2c1 |  | inactive
Cc1cc2c(C(C)C)c(O)c(O)c(C=O)c2c(O)c1-c1c(C)cc2c(C(C)C)c(O)c(O)c(C=O)c2c1O | 6.89 µM (active) | 
CC[C@@H](CO)NCCN[C@@H](CC)CO |  | inactive
CO[Si](CCCNc1ccccc1)(OC)OC |  | inactive
CCCCCCCC[P+](CCCCCCCC)(CCCCCCCC)CCCCCCCC | 13.3 µM (active) | 
Nc1cnn([C@@H]2O[C@H](CO)[C@@H](O)[C@H]2O)c(=O)n1 |  | inactive

SMILES | AC50 | outcome
O=C(O)c1cc(-c2ccccc2)nc2ccccc12 |  | inactive
CC(=O)OC(OC(C)=O)c1ccc([N+](=O)[O-])o1 | 74.1 µM (active) | 
O=[N+]([O-])c1ccc(O)c2ncccc12 |  | inactive
COC(=O)C1=C(C)NC(C)=C(C(=O)OCCCN2CCC(c3ccccc3)(c3ccccc3)CC2)C1c1cccc([N+](=O)[O-])c1 (stereo not drawn) | 36 µM (active) | 
CCCOc1ccccc1-c1nc2n[nH]nc2c(=O)[nH]1 |  | inactive
Cn1c(O)c(N=NC(N)=S)c2ccccc21 |  | inactive
CCC(=O)O[C@]1(C(=O)SCF)[C@H](C)C[C@H]2[C@@H]3C[C@H](F)C4=CC(=O)C=C[C@]4(C)[C@@]3(F)[C@@H](O)C[C@@]21C |  | inactive
C[C@@H](NCCCc1cccc(C(F)(F)F)c1)c1cccc2ccccc12 | 30 µM (active) | 
OCCN1CCN(CCCN2c3ccccc3Sc3ccc(Cl)cc32)CC1 |  | inactive
CCCCCCCCCCCCCC[N+](C)(C)Cc1ccccc1 |  | inactive
CN1C(=O)OC(C)(C)C1=O |  | inactive
Cc1ccc(-n2nc(C(C)(C)C)cc2NC(=O)Nc2ccc(OCCN3CCOCC3)c3ccccc23)cc1 |  | inactive
CN(Cc1cc(Br)cc(Br)c1N)C1CCCCC1 | 39.5 µM (active) | 
COc1c(Br)cc(Br)c(C)c1Br |  | inactive
Nc1nc(Cl)nc2c1ncn2[C@@H]1O[C@H](CO)[C@@H](O)[C@@H]1F |  | inactive
NC(=O)C(=O)NN=Cc1ccc([N+](=O)[O-])o1 |  | inactive
CCCCN(CCCC)c1ccc(C(=O)c2ccccc2C(=O)O)c(O)c1 | 23.1 µM (active) | 
Nc1[nH]c(=O)ncc1F |  | inactive
Clc1ccc(COC(Cn2ccnc2)c2ccc(Cl)cc2Cl)c(Cl)c1 (stereo not drawn) |  | inactive

From PubChem BioAssay (EPA / NIEHS)
